Assay results from ChEMBL document CHEMBL4513216, “Probing the Open Global Health Chemical Diversity Library for Multistage-Active Starting Points for Next-Generation Antimalarials” (ACS Infect Dis, 2020).
Among all 65,000 compounds or so, about 2,100 (3.2%) showed an effect of 50% or more. The median lay at about -52%. This excerpt belongs to a sample that is enriched for strong results.

What follows are molecules tested on Plasmodium falciparum (assay: Screen against P. falciparum Asexual Blood Stage (ABS), at 5uM). Conditions: tested at 5 uM.
Format: functional, Dd2

| SMILES | INHIBITION |
| --- | --- |
| c1cnnc(N2CCCC2CNCc2cccs2)c1 (centres undefined) | 55.7% |
| CC(C)(C)[S+]([O-])CCNC(=O)c1ccc(Cl)c2cccnc12 (centres undefined) | -46.8% |
| CN1CCC(CCc2ccnc(NC(=O)c3ccccn3)c2)CC1 | -102% |
| CCN1CCOC(CNCc2ccccc2OCc2ccncc2)C1 (centres undefined) | 55.3% |
| CCn1nc2c(cc1=O)CN(c1ncnc3ccsc13)CC2 | 17.6% |
| N#Cc1cc(F)ccc1CN1CCCC1Cn1cccn1 (centres undefined) | -48.4% |
| CC(C)NCC1(COc2ccccc2)C[C@@H](O)[C@@H](O)C1 (some centres undefined) | 60.4% |
| Cc1ccc(N2CCCC(NCc3ccccn3)C2)nn1 (centres undefined) | -71.8% |
| CN(Cc1cccc(C(N)=O)c1)c1ncc(C#N)cc1Cl | -76.1% |
| O=C(c1cccn1-c1ccc2c(c1)OCCO2)N1CCCC1 | 9.62% |
| Cc1noc(C(C)C)c1C(=O)NCCCN1CCCC1 | -39.2% |
| CCc1ccc(NC(=O)CCN2CC(n3nc(C)cc3C)C2)cc1 | -12.9% |
| Fc1ccc(CNCC2OCCc3cn(CC4CC4)nc32)cc1 (centres undefined) | 68.9% |
| CCN(CC)Cc1cn2c(n1)CN(C(=O)Cc1ccsc1)CC2 | -53.3% |
| Cc1ccc(CN2CC[C@@H](O)[C@@H]2Cc2cnn(C)c2)o1 | -75.8% |
| CC(=O)N1CCOC2(CCCN(C(=O)CCN3CCCCC3)C2)C1 (centres undefined) | 56% |
| CNS(=O)(=O)CCCN1CCCC1c1noc(C)n1 (centres undefined) | -104% |
| CN(Cc1cnn(C)c1)C1CCCN(Cc2noc(C3CC3)n2)C1 (centres undefined) | -39.7% |
| CC1CCCN(C(=O)c2ccc(N(C)Cc3cnn(C)c3)nc2)C1 (centres undefined) | -222% |
| CC(C)(O)CN1CCN(C(=O)c2ccc(Cl)c3cccnc23)CC1 | -2.98% |
| Cc1nccn1[C@@H]1CC[C@@H](N(C)S(=O)(=O)c2cccc(F)c2)[C@H]1O | -107% |
| Cn1cnnc1C1CCCN(C(=O)NCCCn2cccn2)C1 (centres undefined) | -205% |
| O=C1NCCN1C1CCN(Cc2nc(-c3ccsc3)no2)CC1 | -14.4% |

| SMILES | INHIBITION |
| --- | --- |
| CNc1cc(N2CCCC2CNCc2ccco2)ncn1 (centres undefined) | -103% |
| CCN1CCN(C(=O)c2cc(NC(=O)c3ccccc3)n(C)n2)CC1 | -98% |
| O=C(CC1C=CCC1)Nc1ncn(CC(=O)N2CCCCCC2)n1 (centres undefined) | 23.2% |
| O=C(NCC1CCS(=O)(=O)C1)c1ccco1 (centres undefined) | -48% |
| COc1ccc(CC(=O)NC(C)c2nc3cccnc3n2C(C)C)cc1 (centres undefined) | -100% |
| O=C(c1cc[nH]n1)N1CCc2onc(COc3cccnc3)c2C1 | -33.4% |
| Cn1cc(N2CC3(CCN(C(=O)c4cccn4C)CC3)OCC2=O)cn1 | -94.7% |
| CCn1cc2c(n1)CN(Cc1cnn(C)c1)CC2COCC1CC1 (centres undefined) | -28.3% |
| Cc1csc(CNC(=O)NCC(O)c2ccc(F)cc2)n1 (centres undefined) | -12.9% |
| CCCN1CCC(c2nc3ccc(NCc4ccccc4)cn3n2)CC1 | -1.75% |
| Cc1ccc(C(=O)NC(CN2CCCC2=O)c2ccccc2)cn1 (centres undefined) | -81.3% |
| COCCN1CCC(c2nc3ccc(N4CCCC4)cn3n2)CC1 | -45.6% |
| CC(C)N1CCC(c2cnc(-c3cncnc3)cn2)CC1 | -18% |
| O=C(c1cscn1)N1CCC[C@]2(C[C@H](OCC3CC3)CO2)C1 | -132% |
| CC(C)CC(NCc1ccsc1)c1ccccn1 (centres undefined) | 60% |
| Cc1cccc(C(C(=O)NC(C)(C)CN2CCCC2)N(C)C)c1 (centres undefined) | 38.5% |
| O=C1NCC2(CCCN(Cc3ccc(F)cc3)C2)Oc2ccccc21 (centres undefined) | -41% |
| O=C1N(Cc2ccccc2F)CCCC12CCN(C1CCSCC1)C2 (centres undefined) | 34.2% |
| CCS(=O)(=O)N1CCc2nc(N3CCCC3)nc(N(C)C)c2CC1 | -19.4% |
| N#Cc1cccc(OCCN2CCCC2C(=O)N2CCSCC2)c1 (centres undefined) | 51.9% |
| CC1CCCN(CCCNC(=O)c2ccc(N(C)S(C)(=O)=O)cc2Cl)C1 (centres undefined) | -129% |
| Cc1cccc(N2CCC3(CCN(Cc4ccccn4)CC3)CC2)n1 | 63.8% |
| COc1ccc(CN2CCCCC2c2n[nH]cc2-c2cc(C)no2)cc1 (centres undefined) | 35.5% |

| SMILES | INHIBITION |
| --- | --- |
| CC1(c2ccccc2)CCCN(Cc2cncn2C2CC2)C1 (centres undefined) | 67.2% |
| CN(Cc1cccnc1)C1CC2(CCN(Cc3cccnc3)CC2)C1 | -8.45% |
| CN(C)CC(=O)N1CCC2(CC(=O)N(c3cccc(C#N)c3)C2)C1 (centres undefined) | -30% |
| Cc1ccc(CN2CCN(c3nc4c(s3)c(C)nn4C)C(C)C2=O)cc1 (centres undefined) | 69.8% |
| COc1ccc(C2CCCN2C(=O)NCCn2ccnc2)cc1 (centres undefined) | 59.1% |
| O=C(c1ccco1)N1CCC2(CCCN(c3ncccn3)C2)C1 (centres undefined) | -59% |
| CCc1nnc(NC(=O)c2ccc(C3CCCN3CC(C)C)s2)s1 (centres undefined) | -54.1% |
| CNc1nc(C2CCCN2C(C)=O)nc2c1CN(C1CCCC1)CC2 (centres undefined) | -71.7% |
| O=S(=O)(NCC1(O)CCOc2ccccc21)c1ccc(Cl)s1 (centres undefined) | -88.4% |
| NC1CCCCN(Cc2cc(C3CCCCC3)no2)C1 (centres undefined) | 62% |
| Cc1nc(N2CCC(C)CC2)ncc1-c1cc(O)nc(N2CCCC2)n1 | -113% |
| c1ccc(CCN2CCCC(Cn3ccnc3)C2)cc1 (centres undefined) | 64.5% |
| CC(C)CC(=O)N1CCC2(CC1)COCCN2Cc1ccc(F)cc1 | -3.2% |
| Clc1ccc(CNc2cnn(CCN3CCOCC3)c2)cc1Cl | -55.6% |
| COc1ccc(F)c(F)c1CN1CC(=O)N(c2ccccc2C)CC1C (centres undefined) | 30.6% |
| Cc1nc(C)n(CC2CCCN2CC(=O)Nc2c(C)n[nH]c2C)n1 (centres undefined) | 35% |
| CN(Cc1ccco1)[C@@H]1CN(Cc2ccc(F)cc2)[C@@H]2CCCO[C@H]12 | 56.5% |
| COc1ccccc1C(=O)N1CC(=O)N(C2CCCCC2)CC(O)C1 (centres undefined) | -37% |
| COc1ccccc1N1CCC(CNCc2cccc(C#N)c2)C1 (centres undefined) | 3.2% |
| CCN(c1ccc(C(=O)NCc2ccnc(C)n2)cc1)C(C)C | 22.7% |
| O=C(CCCOc1cccc(F)c1)N1CCCC(n2cccn2)C1 (centres undefined) | -31.5% |
| CC(NC(=O)NC1CCN(Cc2ccncc2)CC1)c1cccc(F)c1 (centres undefined) | -98.2% |
| Cn1cc(C2CCCN2CCC(=O)N2CCc3sccc3C2)cn1 (centres undefined) | -37.7% |
